The source of these data is PubChem BioAssay (Tox21).

Test [1] can be described thus: qHTS assay for small molecule agonists of the p53 signaling pathway - cell viability (AID 651633; calls by dose curve; further: nearly all actives have a fitted effect of over 30% in size; further: potency means the concentration at half of the fitted maximal effect;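 on activity change, negative = cytotoxicity: p53RE-bla HCT reporter cells with a stable beta-lactamase p53 reporter; series mostly up to about 83 µM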). The method in brief:
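Viability counter-read: CellTiter-Glo luminescence (30 min, room temperature) in the same p53RE-bla plates. These plates had been exposed to compounds for 16 h at 37 C.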

Test [2] is described as follows: qHTS assay for small molecule disruptors of the mitochondrial membrane potential - cell viability (AID 720634; calls by dose curve; further: nearly all actives have a fitted effect of over 20% in size; further: potency means the concentration at half of the fitted maximal effect;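 on activity change, negative = cytotoxicity: human HepG2 liver cancer cells; series mostly up to about 83 µM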). The method in brief:
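Viability of HepG2 cells is scored from ATP content by luminescence; cells are exposed to compound for 1 hr at 37 C and 5% CO2, then dosed with m-MPI dye before the CellTiter-Glo reagent.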

The nature of test [3]: qHTS assay for small molecule disruptors of the mitochondrial membrane potential (AID 720635). Further: potency means the concentration at half of the fitted maximal effect. The method in brief: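 Mitochondrial membrane potential tracked with Mito-MPS dye, red aggregates (ex 540/em 590 nm) against green monomers (ex 490/em 535 nm). Compound treatment 1 hr at 37C, dye 30 min in HepG2.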
A short description of test [4]: qHTS assay to test for compound auto fluorescence at 590 nm (red) in HepG2 cells (AID 720674). The method in brief: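 Red autofluorescence (Ex/Em 540/590 nm, Rose Bengal sodium equivalents) was measured in HepG2 cells, 2,000 per well in MEM plus 10% FBS, plated overnight at 37 C. Readings were taken 1 hr after adding 23 nL compound or DMSO, at 37 C and 5% CO2.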
A short description of test [5]: qHTS assay to test for compound auto fluorescence at 535 nm (green) in HepG2 cells (AID 720675). In general terms: Quantitative high-throughput screening tests each substance at several concentrations.
Test [6] is described as follows: qHTS assay to test for compound auto fluorescence at 460 nm (blue) in HEK293 cells (AID 720678). Further: potency means the concentration at half of the fitted maximal effect. The method in brief:
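Measured: blue fluorescence (Ex 405/Em 460 nm) of compound-treated HEK293 cells, incubated overnight at 37C with 5% CO2 and scaled to triamterene equivalents.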

Test [7] in a line: qHTS assay to test for compound auto fluorescence at 590 nm (red) in HEK293 cells (AID 720679). The method in brief:
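Using HEK293 cells at 2,000 per well, the screen added 23 nL of each compound after cell attachment and incubated overnight (37C, 5% CO2). The plate reader then captured red-label fluorescence, Ex/Em 540/590nm.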

The nature of test [8]: qHTS assay for small molecules that induce genotoxicity in human embryonic kidney cells expressing luciferase-tagged ATAD5 - cell viability (AID 651634; calls by dose curve; further: nearly all actives have a fitted effect of over 25% in size; further: potency means the concentration at half of the fitted maximal effect). The method in brief: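 Here HEK293T cells with the ATAD5 luciferase reporter are incubated with test compounds for 15.5 hr, and cytotoxicity is then gauged by measuring protease activity in live cells using fluorescence.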

The nature of test [9]: qHTS assay for small molecules that induce genotoxicity in human embryonic kidney cells expressing luciferase-tagged ATAD5 (AID 651632). Further: nearly all actives have a fitted effect of over 15% in size. The method in brief:
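DMSO vehicle served as the control. HEK293T reporter cells, 16 hr at 37C, then 30 min Amplite at room temperature; ATAD5 induction is measured as luciferase activity.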

“And” between values parts separate entries of the source, which are not always exact repeats. Equal values may be shown once. Results filed as inconclusive are left out. More than one record can exist for a structure, and the calls need not agree. The source made the active and inactive calls. Unless noted, the call rests on the fitted dose curve; in most records, active means well fitted curve in the direction sought with a large enough effect in the repeat runs; inconclusive means weak or mixed curves; inactive means no such curve, though single readings can be large; an effect the other way counts as inactive or inconclusive.
On the % scale 0 is the no-effect control and ±100 the full control effect; tags describe the fitted curve by direction and shape or compound fluorescence and quenching.

With `S=C=NCCc1ccccc1`, the Potency result in [1], in test [2], in test [5] and in test [6] was “inactive” in each case. For the same compound, the Potency in [3] is 38.6 µM (active). The call in test [4] and in test [7] was inactive.
For the compound `CNN`, the Potency result in test [1], in test [8], in test [2], in test [3], in [5] and in [6] was “inactive” throughout. For the same compound, the compound was classed as inactive in [7].
Take `O=[N+]([O-])[O-].[Tl+]`: the result in [4] and in [7] was inactive. Also, the Potency entry in test [5] and in test [6] was “inactive” throughout.
As for `O.O.O.O.O.O.O=S(=O)([O-])[O-].[Ni+2]`, the Potency result in [8], in test [2], in test [5] and in test [6] was “inactive” each time. For the same compound, the outcome in [4] and in test [7] was inactive.
`CC(=O)[O-].CC(=O)[O-].[Co+2]`: the Potency result in [1], in test [8], in test [5] and in test [6] was “inactive” throughout. For the same compound, the compound was classed as inactive in test [4] and in test [7].
As to `O.O.O.O=C([O-])[C@H]([O-])[C@@H]([O-])C(=O)[O-].O=C([O-])[C@H]([O-])[C@@H]([O-])C(=O)[O-].[K+].[K+].[Sb+3].[Sb+3]`, the Potency entry in test [8], in test [2], in [5] and in [6] was “inactive” each time. The call in test [4] and in test [7] was inactive.
As for `O=[N+]([O-])c1ccc(CCl)cc1`, the Potency entry in test [1], in test [8], in test [2], in [3], in [5] and in test [6] was “inactive” each time. For the same compound, the outcome in test [4] and in test [7] was inactive.
As for `Cc1ccccc1OP(=O)(Oc1ccccc1C)Oc1ccccc1C`, the Potency entry in test [9], in test [5] and in [6] was “inactive” each time. The Potency is 9.73 µM (active) in test [2] and 17.3 µM (active) in test [3]. Further, the compound was classed as inactive in [4] and in test [7].
In the case of `[Cl-].[Cl-].[Cl-].[Yb+3]`, the call in test [4] and in test [7] was inactive. Further, the Potency entry in test [5] and in test [6] was “inactive” in each case.
As for `CCCCn1cc[n+](C)c1.[Cl][Fe-]([Cl])([Cl])[Cl]`, the Potency result in test [8], in [2], in [3], in test [5] and in [6] was “inactive” each time. Also, the call in test [4] and in [7] was inactive.
On to `[F][Sn]([c]1ccccc1)([c]1ccccc1)[c]1ccccc1`, for which the Potency in test [1] is 3.06 µM (active); in test [8] it was 0.486 µM (active); in [2], 19.3 µM (active); in test [3], 0.273 µM (active). In addition, the result in test [4] and in test [7] was inactive. In addition, in [6], the Potency result is “inactive”.
As to `O=[N+]([O-])C(Br)Br`, the Potency result in test [9], in test [5] and in test [6] was “inactive” each time. For the same compound, the compound was classed as inactive in test [4] and in [7].
With `Clc1ccc(C(Cl)(Cl)Cl)cc1Cl`, the Potency entry in test [9], in test [2] and in test [6] was “inactive” each time. For the same compound, the Potency in test [3] is 59.8 µM (active). Moreover, the call in test [4] and in [7] was inactive.
Take `C1=CCC=C1`: the Potency entry in test [2] and in [5] was “inactive” each time. Further, the compound was classed as inactive in [4] and in test [7].
On to `CSSC`, for which the Potency entry in [1], in test [5] and in [6] was “inactive” each time. The call in [4] and in [7] was inactive.
As to `[O]=[Cr](=[O])([OH])[O][Cr](=[O])(=[O])[OH]`, the Potency result in test [9], in [5] and in [6] was “inactive” throughout. Besides, the Potency result is “inactive and 27.6 µM (active) and 30.6 µM (active)” in test [2]; “inactive and 13.8 µM (active) and 27.3 µM (active)” in test [3]. Besides, the call in [4] and in test [7] was inactive.
For the compound `CCOP(=S)(OCC)SC(CCl)N1C(=O)c2ccccc2C1=O` (stereo not given), the Potency result in test [9], in [8] and in test [6] was “inactive” each time. For the same compound, the compound was called inactive in test [4] and in test [7].
In the case of `CC(=O)[O-].CC(=O)[O-].CC(=O)[O-].[Cr+3]`, the Potency result in test [1], in [8], in test [5] and in test [6] was “inactive” each time. In addition, the compound was classed as inactive in test [4] and in test [7].
On to `CC(=O)[O-].CC(=O)[O-].O.O.O.[Pb+2]`, for which the result in test [4] and in test [7] was inactive. In addition, the Potency result in test [5] and in test [6] was “inactive” in each case.
On to `CC(=O)[O-].CC(=O)[O-].CC(=O)[O-].[Sb+3]`, for which the activity change, negative = cytotoxicity in test [1] is 11.3% [at 8.08 µM] (inactive). In test [8], the activity, negative = cytotoxicity was 20.6% [at 8.08 µM] (inactive). Besides, the fluorescence, relative to Rose Bengal in test [4] was -0.0388% [at 3.72 µM] (inactive). Also, in test [5], the fluorescence, % of fluorescein control is -0.114% [at 3.72 µM] (inactive). For the same compound, the fluorescence, % of triamterene in [6] was -0.0361% [at 3.72 µM] (inactive). For the same compound, the fluorescence, % of fluorescent control in [7] was 0.24% [at 3.72 µM] (inactive).
Regarding `CC(Cc1ccc(O)cc1)NCC(O)c1cc(O)cc(O)c1` (stereo not given), the Potency result in test [8], in [2], in test [3], in [5] and in test [6] was “inactive” in each case. Further, the compound was called inactive in test [7].
`CCO/N=C(\CC)C1=C(O)CC(c2c(C)cc(C)cc2C)CC1=O` (stereo not given): the Potency entry in test [1], in [8], in test [2], in [5] and in test [6] was “inactive” in each case. In addition, the Potency in [3] was 12.2 µM (active). In addition, the call in test [4] and in test [7] was inactive.
For `N#Cc1c2ccccc2cc2ccccc12`, the values for the Potency in test [3] and in test [6] were 1.72 µM (active) and 1.26 µM [fluorescent] (active), respectively. Besides, the compound was classed as inactive in test [4] and in [7]. Further, the Potency entry in test [5] is “inactive”.
`N#CSCc1ccccc1`: the Potency entry in test [1], in [8], in [2], in test [5] and in [6] was “inactive” each time. Besides, the outcome in test [4] and in [7] was inactive.
For `[Cl-].[Cl-].[Sn+2]`, the Potency result in test [8], in test [5] and in test [6] was “inactive” throughout. In addition, the compound was called inactive in test [4] and in test [7].
Turning to `[C-]1=CC=CC1.[Cl][Zr+2][Cl].c1cc[cH-]c1`, the Potency result in [8], in test [2] and in test [5] was “inactive” each time. Moreover, the outcome in [4] and in test [7] was inactive.
On to `O.O.O.O.O.O.O.O=S(=O)([O-])[O-].[Co+2]`, for which the Potency entry in test [2], in test [5] and in test [6] was “inactive” in each case. The result in test [4] and in test [7] was inactive.
Consider `N#Cc1sc2c(=O)c3ccccc3c(=O)c=2sc1C#N`, for which the Potency in [1] is 5.45 µM (active); in test [2] it was 24.3 µM (active); in test [3], 24.3 µM (active). In addition, the Potency result in test [8], in test [5] and in test [6] was “inactive” each time. For the same compound, the result in test [7] was inactive.
In the case of `Oc1cc(Cl)c(Cl)c(Cl)c1Cl`, the Potency entry in [9], in test [5] and in test [6] was “inactive” in each case. Moreover, the compound was called inactive in test [4] and in test [7].
In the case of `CCc1cccc(C)c1N(C(=O)CCl)[C@@H](C)COC`, the Potency entry in [9], in test [5] and in test [6] was “inactive” throughout. Further, the compound was classed as inactive in [4] and in test [7].
